These results are taken from paper PMC8136818, “Evolving origin-of-transfer sequences on staphylococcal conjugative and mobilizable plasmids—who’s mimicking whom?”.

What all share (details): protein: recombinant; tags: His6-TEV, cleaved; chain copies: 4
One assay addresses T1, SmpO49 (Staphylococcus aureus plasmid pWBG749, UniProt UPI0001BEA96A 1-84).
T1 sequence: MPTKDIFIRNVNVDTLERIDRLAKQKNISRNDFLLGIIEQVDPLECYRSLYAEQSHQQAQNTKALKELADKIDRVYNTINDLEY
The assay is described as follows: SPR (ReDCaT); 150 mM NaCl; 10 mM HEPES, 3 mM EDTA, 0.05% Tween 20, NaCl 150 mM (SmpO49 screens), 300 mM (SmpO45, SmpO408, SmpOUNa screens) or 250 mM (Table S4); pH and temperature not stated; protein 1 uM; high values mean tight binding. The essentials:
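Tag-cleaved protein, expressed in E. coli BL21(DE3)pLysS and purified by nickel-affinity and size-exclusion chromatography, was screened on a Biacore T200 SA chip by reusable DNA capture. OriT oligonucleotides were captured at 1 μM on Fc2, with a control linker on Fc1. Protein at 1 μM was injected at 30 μl/min (60 s contact, 60 s dissociation) in 10 mM HEPES, 150 mM NaCl, 3 mM EDTA, 0.05% Tween 20. DNA binding is reported as %Rmax.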

For another assay, the target named is T2, SmpOSep (Staphylococcus epidermidis VCU120).
T2 chain: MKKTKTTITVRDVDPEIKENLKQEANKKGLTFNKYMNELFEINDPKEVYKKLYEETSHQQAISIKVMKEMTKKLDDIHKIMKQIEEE
The assay is described as follows: SPR (ReDCaT); 250 mM NaCl; 10 mM HEPES, 3 mM EDTA, 0.05% Tween 20, NaCl 150 mM (SmpO49 screens), 300 mM (SmpO45, SmpO408, SmpOUNa screens) or 250 mM (Table S4); pH and temperature not stated; protein 1 uM; high values mean tight binding.

For the next assay, the target named is T3, SmpOUNa (plasmid pC02).
T3 chain: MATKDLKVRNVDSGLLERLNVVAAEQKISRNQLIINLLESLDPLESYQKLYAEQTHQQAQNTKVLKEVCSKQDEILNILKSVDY
The assay is described as follows: SPR (ReDCaT); 300 mM NaCl; 10 mM HEPES, 3 mM EDTA, 0.05% Tween 20, NaCl 150 mM (SmpO49 screens), 300 mM (SmpO45, SmpO408, SmpOUNa screens) or 250 mM (Table S4); pH and temperature not stated; protein 1 uM; high values mean tight binding. The essentials:
(§1)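 The running buffer was 10 mM HEPES, 300 mM NaCl, 3 mM EDTA, 0.05% Tween 20, and protein at 1 μM was injected at 30 μl/min for 60 s contact and 60 s dissociation. The protein had been expressed in E. coli BL21(DE3)pLysS, cleaved of its tag, and purified by nickel-affinity and size-exclusion chromatography. OriT oligonucleotides were captured at 1 μM on Fc2 of a Biacore T200 SA chip by reusable DNA capture, and a linker was captured on Fc1. Values are DNA binding expressed as %Rmax.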

A further assay concerns the target T4, SmpO45 (Staphylococcus aureus plasmid pWBG745, UniProt UPI0001BEA8D3 1-84).
T4 sequence: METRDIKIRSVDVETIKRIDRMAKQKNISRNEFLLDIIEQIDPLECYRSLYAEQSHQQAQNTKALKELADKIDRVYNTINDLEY
Described as above. Put shortly:
as §1

For assay [1], the target named is T5, SmpO408 (Staphylococcus aureus M0408).
T5 chain: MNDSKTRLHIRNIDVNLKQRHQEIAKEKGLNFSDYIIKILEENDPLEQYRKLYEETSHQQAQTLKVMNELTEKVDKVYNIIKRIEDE
The assay is described as above. Put shortly:
as §1

For assay [2], the target named is T5, SmpO408. The assay is described as follows: SPR (ReDCaT); 250 mM NaCl; 10 mM HEPES, 3 mM EDTA, 0.05% Tween 20, NaCl 150 mM (SmpO49 screens), 300 mM (SmpO45, SmpO408, SmpOUNa screens) or 250 mM (Table S4); pH and temperature not stated; protein 1 uM; high values mean tight binding.

B1: ossA49 (dsDNA)
DNA 1: TTTATGATATCACTAT
DNA 2: ATAGTGATATCATAAA
For the molecule B1, the binding signal with SmpO49 worked out at 26 ± 1.13 %Rmax; with SmpOSep it was 1.2 %Rmax.

B2: OTUNA.4 (dsDNA)
DNA 1: TTAATTTTTGTGACCCCCATAAGATAAATG
DNA 2: CATTTATCTTATGGGGGTCACAAAAATTAA
For B2, the binding signal with SmpOUNa was 58.4 ± 1.36 %Rmax.

B3: ossA45-16 (dsDNA)
DNA 1: ATTGTGGGGTCACTTA
DNA 2: TAAGTGACCCCACAAT
Consider B3, for which, in the assay with SmpO45, the binding signal amounted to 43.4 ± 1.14 %Rmax.

B4: OTUNa For/Rev_16 (dsDNA)
DNA 1: AGATTACCCATTATAAAATGGGTACATATT
DNA 2: AATATGTACCCATTTTATAATGGGTAATCT
Turning to B4, in the assay with SmpOUNa, the binding signal is 12.5 ± 0.926 %Rmax.

B5: OTUNa For/Rev_7 (dsDNA)
DNA 1: CAATATATTGTGTCACAAAAGTGTGACAAT
DNA 2: ATTGTCACACTTTTGTGACACAATATATTG
With B5, in the assay with SmpOUNa, the binding signal was found to be 3.471 ± 0.00557 %Rmax.

B6: OT49.4 (dsDNA)
DNA 1: GTTTTTATGATATCACTATGAAATGTCCTA
DNA 2: TAGGACATTTCATAGTGATATCATAAAAAC
Consider B6, for which, in the assay with SmpO49, the binding signal stood at 17 ± 0.325 %Rmax.

B7: OT408.5 (dsDNA)
DNA 1: CGGTTTTATAGGCGCCTAATAAAAACCTCT
DNA 2: AGAGGTTTTTATTAGGCGCCTATAAAACCG
Consider B7, for which, in the assay with SmpO408 [1], the binding signal came out at 109 %Rmax.

B8: OT408 For/Rev_14 (dsDNA)
DNA 1: GTATCCCTTGAAATGTCTGGCTTCGCCAGA
DNA 2: TCTGGCGAAGCCAGACATTTCAAGGGATAC
For B8, the binding signal with SmpO408 [1] was 8.57 %Rmax.

B9: OT408 For/Rev_12 (dsDNA)
DNA 1: GGCGCCTAATAAAAACCTCTGTATCCCTTG
DNA 2: CAAGGGATACAGAGGTTTTTATTAGGCGCC
Turning to B9, the binding signal with SmpO408 [1] is 25.9 %Rmax.

B10: ossA45-13 (dsDNA)
DNA 1: ATTGTGGGGTCAGTTT
DNA 2: AAACTGACCCCACAAT
Turning to B10, in the assay with SmpO45, the binding signal was 30.8 ± 1.19 %Rmax.

B11: OT49.12 (dsDNA)
DNA 1: GATGATAGCAAATTCCCCTTATGCTCTTAC
DNA 2: GTAAGAGCATAAGGGGAATTTGCTATCATC
In the case of B11, the binding signal with SmpO49 came out at 0.431 ± 0.0378 %Rmax.

B12: OTUNa For/Rev_17 (dsDNA)
DNA 1: TTATAAAATGGGTACATATTTCCCTTATGC
DNA 2: GCATAAGGGAAATATGTACCCATTTTATAA
As for B12, in the assay with SmpOUNa, the binding signal came out at 9.96 ± 0.667 %Rmax.

B13: ossA49-2 (dsDNA)
DNA 1: TATATGATATCACTAT
DNA 2: ATAGTGATATCATATA
In the case of B13, in the assay with SmpO49, the binding signal was determined as 26.3 ± 1.74 %Rmax.

B14: ossA49-5 (dsDNA)
DNA 1: TTTAAGATATCACTAT
DNA 2: ATAGTGATATCTTAAA
Consider B14, for which, in the assay with SmpO49, the binding signal was found to be 6.94 ± 0.948 %Rmax.

B15: ossA408 (dsDNA)
DNA 1: TTATAGGCGCCTAATA
DNA 2: TATTAGGCGCCTATAA
With B15, the binding signal in the assay with SmpO408 [2] was 52.8 %Rmax; in the assay with SmpO408 [1] it was 63.9 ± 1.02 %Rmax.

B16: OT408 For/Rev_17 (dsDNA)
DNA 1: CCCACCTTTTTAATAGGTGGCAAATTTCCC
DNA 2: GGGAAATTTGCCACCTATTAAAAAGGTGGG
Regarding B16, the binding signal with SmpO408 [1] stood at 64.6 %Rmax.

B17: OTUNa For/Rev_18 (dsDNA)
DNA 1: GGGTACATATTTCCCTTATGCTCTTACAAA
DNA 2: TTTGTAAGAGCATAAGGGAAATATGTACCC
B17: the binding signal with SmpOUNa came out at 26.2 ± 1.85 %Rmax.

B18: OTUNa For/Rev_11 (dsDNA)
DNA 1: TGACCCCCATAAGATAAATGTTTAAAACCC
DNA 2: GGGTTTTAAACATTTATCTTATGGGGGTCA
For the molecule B18, in the assay with SmpOUNa, the binding signal worked out at 18.2 ± 1.39 %Rmax.

B19: ossA49-15 (dsDNA)
DNA 1: TTTATGATATCACTTT
DNA 2: AAAGTGATATCATAAA
Regarding B19, the binding signal with SmpO49 amounted to 26.8 ± 1.07 %Rmax.

B20: ossA49-3 (dsDNA)
DNA 1: TTAATGATATCACTAT
DNA 2: ATAGTGATATCATTAA
Consider B20, for which, in the assay with SmpO49, the binding signal worked out at 26.8 ± 1.8 %Rmax.
